Results on 39 compounds are retold here after PubChem BioAssay.

Each structure is given as a SMILES string. A number with no mark means an inactive call. Calls of active or inactive are those of the source. Cut-off read from the data, not from the text of the source: active = fold change permeability below about 0.7 or above about 1.3; inactive = in between.

The nature of this test: modulators of brain endothelial barrier permeability, primary screen, cell-based, FITC-avidin fluorescence, HTS (AID 1963498). Note: test concentration not given here. The note with it: actives lie on both sides.
`C=C1C[C@@]23CC[C@H]4[C@@](C)(CCC[C@@]4(C)C(=O)O)[C@@H]2CC[C@]1(O)C3`: the fold change permeability was 0.9.

Consider `N=C(N)c1ccc(N)cc1`, for which the fold change permeability was 1.1.

Consider `O=C1NCN(c2ccccc2)C12CCN(CCCC(c1ccc(F)cc1)c1ccc(F)cc1)CC2`, for which the fold change permeability is 1.2.

Regarding `CCc1cccc2c3c([nH]c12)C(CC)(CC(=O)O)OCC3` (centres undefined), the fold change permeability was 1.3 (active).

With `CCCC(CCC)C(=O)OC1CC2CCC(C1)[N+]2(C)C` (centres undefined), the fold change permeability is 0.9.

`Cc1cc(C(C)(C)C)c(O)c(C)c1CC1=NCCN1`: the fold change permeability was 0.8.

Turning to `O=C(O)CNC(=O)C(CS)Cc1ccccc1` (centres undefined), the fold change permeability was 0.6 (active).

For the compound `CN1C2CCC1CC(OC(=O)c1c[nH]c3ccccc13)C2` (centres undefined), the fold change permeability is 1.6 (active).

For `CCN1CCCC1CNC(=O)c1cc(S(N)(=O)=O)ccc1OC` (centres undefined), the fold change permeability was 0.7 (active).

Consider `O=c1c2ccccc2[nH]c(=S)n1CCN1CCC(=C(c2ccc(F)cc2)c2ccc(F)cc2)CC1`, for which the fold change permeability was 1.6 (active).

On to `O=C(O)/C=C/c1cnc[nH]1`, for which the fold change permeability is 1.4 (active).

As for `C[C@H](C#Cc1ccc(Cc2ccc(F)cc2)s1)N(O)C(N)=O`, the fold change permeability is 1.1.

For the compound `O=c1[nH]c2ccccc2n1CCN1CCN(c2cccc(C(F)(F)F)c2)CC1`, the fold change permeability is 1.5 (active).

`C=C[C@@]1(C)CC(=O)[C@]2(O)[C@@]3(C)[C@@H](O)CCC(C)(C)[C@@H]3[C@H](O)[C@H](OC(C)=O)[C@@]2(C)O1`: the fold change permeability was 0.8.

On to `COc1cc(C(O)C(=O)O)ccc1O` (centres undefined), for which the fold change permeability was 1.

Consider `Cn1c(=O)c2c(nc(/C=C/c3cccc(Cl)c3)n2C)n(C)c1=O`, for which the fold change permeability was 1.6 (active).

`COC(=O)C1=CO[C@@H](O)[C@@H]2C(CO)=CC[C@H]12`: the fold change permeability is 1.1 (active).

In the case of `Cc1cccc(C2CN(C)CCc3c2cc(O)c(O)c3Cl)c1` (centres undefined), the fold change permeability was 0.7 (active).

Take `CCSC(=N)N`: the fold change permeability is 1.1.

Regarding `CC(C(=O)O)c1ccc(C(=O)c2cccs2)cc1` (centres undefined), the fold change permeability is 0.8.

As to `OCCN1CCN(CCCN2c3ccccc3Sc3ccc(C(F)(F)F)cc32)CC1`, the fold change permeability was 1.4 (active).

With `CNS(=O)(=O)CCc1ccc2[nH]cc(C3CCN(C)CC3)c2c1`, the fold change permeability was 1.

As for `CC(C)CN(C[C@@H](O)[C@H](Cc1ccccc1)NC(=O)O[C@H]1CO[C@H]2OCC[C@H]21)S(=O)(=O)c1ccc(N)cc1`, the fold change permeability was 1.4 (active).

For the compound `COc1ccc(C2(CNC(=O)c3ccc(NC(=O)c4ccco4)cc3)CCOCC2)cc1`, the fold change permeability was 0.7 (active).

`CCN(CC)CCNC(=O)c1cc(S(C)(=O)=O)ccc1OC`: the fold change permeability is 0.9.

Regarding `C#CCn1c(=O)c2c(ncn2C)n(C)c1=O`, the fold change permeability is 0.9.

For `Nc1nc(Nc2ccccc2)nc2c1ncn2[C@@H]1O[C@H](CO)[C@@H](O)[C@H]1O`, the fold change permeability was 0.8.

Regarding `N#C/C(=C\c1ccc(-c2cc(Cl)ccc2Cl)o1)C(=O)Nc1cccc2ncccc12`, the fold change permeability is 2.1 (active).

In the case of `CC1(C)SCCN(S(=O)(=O)c2ccc(OCC#CCO)cc2)[C@H]1C(=O)NO`, the fold change permeability is 1.1.

As for `Cc1nc2sccn2c(=O)c1CCN1CCC(=C(c2ccc(F)cc2)c2ccc(F)cc2)CC1`, the fold change permeability was 1.9 (active).

For `CNC(=O)Nc1cc(Oc2cncc(OC)c2)c(C2CCCOC2)cn1` (centres undefined), the fold change permeability is 1.1.

For the compound `CCN(CC)Cc1ccc(C(=O)N(CCc2ccccc2OC)[C@@H]2CCNC2)cc1`, the fold change permeability was 0.9.

In the case of `O=c1[nH]cc(F)c(=O)[nH]1`, the fold change permeability is 0.8.

As for `O=C(c1ccc(F)cc1)C1CCN(CCn2c(=O)[nH]c3ccccc3c2=O)CC1`, the fold change permeability is 1.2.

For the compound `NC(N)=NCCC[C@H](NC(=O)[C@@H](N)Cc1ccc(O)cc1)C(=O)O`, the fold change permeability was 1.2.

On to `N#CC(C#N)=C(N)/C(C#N)=C/c1cc(O)c(O)c(O)c1`, for which the fold change permeability is 1.7 (active).

On to `O=C1S/C(=C\c2ccc(OCc3ccc(B(O)O)cc3)cc2)C(=O)N1Cc1ccc(F)cc1`, for which the fold change permeability was 1.2.

For the compound `CCOC(=O)C1=C[C@@H](OC(CC)CC)[C@H](NC(C)=O)[C@@H](N)C1`, the fold change permeability was 0.8.

On to `O=c1[nH]c2ccccc2c2ccccc12`, for which the fold change permeability is 1.
